# The full ranking holds about 33,000 sequences; the median of “e-score” is about -0.05, and the highest 2% start at about 0.38. The sample holds the highest values, similar sequences and a random draw of the others, so the mix is not that of the screen.
# Molecular target: T1, SIX1-Q177R homeodomain (human, UniProt Q15475 108-198, Q177R)
# T1 sequence: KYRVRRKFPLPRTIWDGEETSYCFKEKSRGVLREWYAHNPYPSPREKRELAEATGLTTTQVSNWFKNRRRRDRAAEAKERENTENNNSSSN
# Experiment: universal protein binding microarray; Universal all-10-mer PBM (8x60K, AMADID 030236), 300 nM GST-tagged protein, Alexa Fluor 488 anti-GST; buffer, salt, pH and temperature not stated (as in Berger); high values mean tight binding
# Conditions: protein: ivt; tags: N-terminal GST; dsDNA, one strand shown
# Method in brief: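 Homeodomains carrying a GST tag were produced by in vitro transcription/translation, then quantified by anti-GST western blot against a recombinant GST standard curve. Duplicate applications at 300 nM final concentration were made to universal 'all 10-mer' protein binding microarrays in 8×60K format. The Universal PBM Analysis Suite was used to express binding as 8-mer E-scores.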
row,Sequence,binding signal [E-score]
1,GGGGGTAA,0.354 ± 0.0195
2,CCCCGCTA,0.199 ± 0.0313
3,GTGTACTA,0.438 ± 0.0127
4,ATACCCGA,0.241 ± 0.0123
5,AGTAACCC,0.201 ± 0.0162
6,AGAACACT,0.344 ± 0.0153
7,AGGTGCAA,0.169 ± 0.04
8,TAGCACCA,0.2242 ± 0.00214
9,CACTGTGA,0.177 ± 0.00305
10,CGCAAACA,0.181 ± 0.0196
11,CGGACACG,0.373 ± 0.0179
12,CACGCAGG,0.264 ± 0.016
13,ATACCCAC,0.196 ± 0.0233
14,GGTGTGAC,0.435 ± 0.0199
15,AATGCACC,0.162 ± 0.026
16,AGGGTGCG,0.226 ± 0.0208
17,GAGTGACA,0.242 ± 0.00566
18,GCCGACAC,0.422 ± 0.0235
19,CACCCTGG,0.315 ± 0.016
20,CTATAACA,0.228 ± 0.0138
21,AACACACA,0.262 ± 0.0517
22,ATGGTGTG,0.405 ± 0.0177
23,GGATCATA,0.184 ± 0.0113
24,CAGAACAC,0.3812 ± 0.000905
25,AACACGAG,0.361 ± 0.00448

row,Sequence,binding signal [E-score]
1,ATAGCACG,0.157 ± 0.0235
2,GTGACACA,0.333 ± 0.0417
3,ACACGCGA,0.369 ± 0.00701
4,CGATACCC,0.411 ± 0.012
5,AGTGTGTG,0.197 ± 0.0254
6,ACCTAGTG,0.232 ± 0.0203
7,CAACACAA,0.182 ± 0.0648
8,AAAAGTGT,0.274 ± 0.0858
9,CAGGACAC,0.423 ± 0.02
10,ACCCTAAC,0.154 ± 0.00793
11,AAACACTT,0.252 ± 0.0426
12,AGTGTTGC,0.321 ± 0.00542
13,GCGTGTCA,0.4332 ± 0.000573
14,CCGTGTCC,0.408 ± 0.0236
15,AACACGTA,0.343 ± 0.0046
16,ATATACAC,0.409 ± 0.0246
17,ATGGGTGC,0.154 ± 0.0381
18,GTGTTTTA,0.361 ± 0.026
19,CTGACACC,0.4913 ± 0.00298
20,ACTCCGAT,0.182 ± 0.0265
21,GACACTTA,0.383 ± 0.00709
22,GGTTTAAC,0.1932 ± 0.000396
23,ACACCAGG,0.472 ± 0.00716
24,AGCACACG,0.257 ± 0.015
25,CTGTGTAC,0.229 ± 0.0232

row,Sequence,binding signal [E-score]
1,CCGTACAC,0.418 ± 0.00993
2,ACCGTTGG,0.2165 ± 0.000431
3,CACCGGCG,0.244 ± 0.0186
4,TAGGTACA,0.179 ± 0.00841
5,ACCACACT,0.2703 ± 0.00247
6,ACCCCGTG,0.356 ± 0.0239
7,CTTTGACA,0.219 ± 0.022
8,TCTTGACA,0.167 ± 0.0124
9,CTGAGCAC,0.254 ± 0.0174
10,ACCCCCAA,0.312 ± 0.0125
11,CCCCGAAA,0.168 ± 0.0462
12,CACACCAC,0.442 ± 0.00998
13,CCACACCA,0.393 ± 0.0307
14,GGAGTCAC,0.3325 ± 0.00242
15,GGGGATAC,0.254 ± 0.0111
16,ACCACCCT,0.183 ± 0.0205
17,CACGGGCG,0.204 ± 0.0346
18,CACTACTC,0.21 ± 0.00852
19,AATAGGGG,0.171 ± 0.0238
20,ATACACGG,0.401 ± 0.0111
21,AGTGATAC,0.265 ± 0.0283
22,CACCGCAG,0.241 ± 0.0286
23,CACCGTGA,0.277
24,TGTGTCAA,0.303 ± 0.0203
25,AGAGGTGC,0.19 ± 0.0288

row,Sequence,binding signal [E-score]
1,ACACTCCG,0.3884 ± 0.00235
2,CGCACACC,0.395 ± 0.0298
3,CATTACTC,0.173 ± 0.0527
4,GGTTAACA,0.224 ± 0.0235
5,ACCGCACA,0.232 ± 0.00335
6,AGTGTTCG,0.369 ± 0.0134
7,CACCCACG,0.275 ± 0.0113
8,AATGGGTG,0.281 ± 0.0496
9,GGAACACA,0.189 ± 0.0298
10,CACTTATG,0.161 ± 0.0539
11,CGAACGGA,0.21 ± 0.0321
12,GACTCCGA,0.198 ± 0.0344
13,ACCACCCC,0.249 ± 0.0234
14,AAGTGTCG,0.384 ± 0.00583
15,ACACCGAA,0.4689 ± 0.000997
16,GCGAGTAC,0.175 ± 0.00781
17,ACCGCGAA,0.1607 ± 0.000856
18,AGTGATCC,0.184 ± 0.018
19,CACGCTAC,0.242 ± 0.0124
20,ACACACTC,0.314 ± 0.0291
21,ACCTCAAC,0.27 ± 0.0213
22,ACCCGTAA,0.264 ± 0.0395
23,TGTGTGAA,0.187 ± 0.0245
24,AGAAACGG,0.152 ± 0.0193
25,GGGAACCC,0.184 ± 0.0515

row,Sequence,binding signal [E-score]
1,GTAAGCAC,0.189 ± 0.00735
2,GCACACTA,0.2
3,AGCGGGTA,0.158 ± 0.0257
4,GGTAAACA,0.188 ± 0.00443
5,GACCTCAC,0.161 ± 0.0365
6,GCTACCCC,0.23 ± 0.0172
7,ACACTTGC,0.363 ± 0.0273
8,CGGGGTCA,0.269 ± 0.0255
9,CGGGTGGA,0.173 ± 0.033
10,AACACGGG,0.432 ± 0.00733
11,CCACCTTC,0.19 ± 0.00382
12,CGAGTATC,0.158 ± 0.0391
13,ACGACACA,0.273 ± 0.0776
14,CCCACTCC,0.159 ± 0.0222
15,AGACACAC,0.316 ± 0.0332
16,GGTGTGTA,0.411 ± 0.0106
17,ACACCTAT,0.448 ± 0.00643
18,CAGCACCA,0.182 ± 0.0218
19,GCACGACA,0.2099 ± 0.000516
20,CGAGTACA,0.28 ± 0.0111
21,ACACCGTA,0.4704 ± 0.00388
22,AAGGGTAT,0.262 ± 0.0281
23,CACGTTCA,0.158 ± 0.0324
24,TACCTACA,0.3116 ± 0.00228
25,CACGAAAA,0.157 ± 0.0159

row,Sequence,binding signal [E-score]
1,GGGTAACC,0.196 ± 0.00371
2,ACTTAATG,0.219 ± 0.0268
3,GCTAACAC,0.417 ± 0.0145
4,GTAGAGTA,0.2533 ± 0.000997
5,ACACCACC,0.4809 ± 0.000976
6,CACCCCTC,0.3928 ± 0.00375
7,ACGTGTAC,0.387 ± 0.0177
8,CCTACACC,0.4819 ± 0.00223
9,AACACTCC,0.379 ± 0.0156
10,CACGAAGA,0.183 ± 0.0282
11,GGAGCACC,0.268 ± 0.0396
12,ACCTGGGA,0.186 ± 0.00272
13,TATTTACA,0.311 ± 0.0362
14,CGGGAATA,0.181 ± 0.0131
15,AGGTACAC,0.452 ± 0.00159
16,AGCACCCC,0.295 ± 0.0259
17,GGACACTA,0.358 ± 0.00739
18,AAGGAGTA,0.158 ± 0.0662
19,GCTTACAC,0.437 ± 0.0203
20,CCGGGCGA,0.151 ± 0.0223
21,CTTGTGTA,0.154 ± 0.0563
22,CCTATAAC,0.194 ± 0.0389
23,CGAACACC,0.4736 ± 0.00203
24,CACTGGGG,0.287 ± 0.0142
25,AAGTAGTG,0.27 ± 0.0294

row,Sequence,binding signal [E-score]
1,CATCCGGG,0.156 ± 0.00322
2,ACCCGGGG,0.297 ± 0.0213
3,ACGCCACC,0.194 ± 0.00825
4,GTCCGACA,0.217 ± 0.042
5,ACACCACT,0.4835 ± 0.00239
6,GTGCCAAC,0.156 ± 0.0339
7,AAAGGGGT,0.162 ± 0.0302
8,CCGAGTGA,0.156 ± 0.00131
9,ACCGCTAG,0.171 ± 0.0167
10,CACAGTGG,0.16 ± 0.0343
11,GTGTATGA,0.412 ± 0.0071
12,CACCACGG,0.226 ± 0.00882
13,CACCAGGG,0.284 ± 0.0249
14,ACACCACA,0.485 ± 0.000106
15,CACTAATC,0.172 ± 0.0411
16,CGAGTGTC,0.415 ± 0.00743
17,CCTACGCA,0.17 ± 0.0129
18,CCCGAGTA,0.167 ± 0.00344
19,GGAACCCA,0.181 ± 0.0136
20,CACCCTGA,0.339 ± 0.0238
21,CGCGACCC,0.169 ± 0.0418
22,GATACTCC,0.223 ± 0.00252

# Source: paper PMC10668032, “Altered binding affinity of SIX1-Q177R correlates with enhanced WNT5A and WNT pathway effector expression in Wilms tumor”
